Experimental data reported in the supplement of paper PMC7366291.
Structures can show the parent of a compound that is named as a salt. ± gives the standard deviation of the averaged measurements.

tested on: Danio rerio Tg(wt1b:EGFP) embryo, pronephros; test: glomerular width (mean of left and right), fold change vs DMSO control; higher = wider glomerulus; details: 25 µM; exposure: 24-48 hpf
Method in brief: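 Using a Fiji macro, distances and angles were calculated from 16 reference points set by hand on maximum projections of pronephroi imaged dorsally (470 nm, 10 z-slices) in agarose-filled 96-well plates. The dechorionated Tg(wt1b:EGFP) zebrafish embryos had received 25 μM compound in 0.5% DMSO in HEPES-buffered E3 with 0.003% PTU from 24 to 48 hpf at 28.5°C. Values more than 2 SD from a feature's mean were excluded. Each feature appears as a fold change over the mean of DMSO-treated embryos from the same day.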

Going from `NCCc1c[nH]cn1` [Histamine dihydrochloride] to `CCCc1cc(C(N)=S)ccn1` [Prothionamide], the glomerular width rises from 0.9518 ± 0.0028 to 0.9746 ± 0.0041.

Going from `CC1=C(/C=C/C(C)=C/C=C/C(C)=C\C(=O)O)C(C)(C)CCC1` [Isotretinoin] to `C[C@]12C=CC(=O)C=C1CC[C@@H]1[C@@H]2[C@@H](O)C[C@@]2(C)[C@H]1CC[C@]2(O)C(=O)CO` [Prednisolone], the glomerular width rises from 0.525 ± 0.021 to 1.22 ± 0.043.

Going from `COc1cc(C(=O)NC2CCCNC2)cc(OC)c1OC` (configuration not stated) [Troxipide] to `CC(C)OC(=O)CCC/C=C\C[C@@H]1[C@@H](CC[C@@H](O)CCc2ccccc2)[C@H](O)C[C@@H]1O` [Latanoprost], the glomerular width rises from 0.976 ± 0.011 to 1.05 ± 0.014.

tested on: Danio rerio Tg(wt1b:EGFP) embryo, pronephros; test: fraction of imaged embryos annotated as normal kidney; higher = less nephrotoxic; extreme values may be limits of the assay; details: 25 µM; exposure: 24-48 hpf
Method in brief: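 Embryos of the Tg(wt1b:EGFP) zebrafish line were dechorionated and held in 12-well plates with 25 μM compound in 0.5% DMSO and 5 mM HEPES-buffered E3 containing 0.003% PTU, from 24 to 48 hpf at 28.5°C. Larvae were then anaesthetised with tricaine, set dorsal side up in agarose-filled 96-well plates, and their pronephroi imaged by widefield fluorescence at 470 nm over 10 z-slices. Each value is the fraction of embryos per treatment placed in the normal-kidney category after manual annotation of maximum projections.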

First: N=C(N=C(N)N)N1CCOCC1 [Moroxidine hydrochloride]
Second: NC1CCN(c2nc3c(cc2F)c(=O)c(C(=O)O)cn3-c2ccc(F)cc2F)C1 (configuration not stated) [Tosufloxacin hydrochloride]
The “fraction of imaged embryos annotated as normal kidney” value (“fraction of imaged embryos annotated” below) of the first is lower: 0.75 for the first, 0.833 for the second.

Going from `Cn1c(=O)c2nc[nH]c2n(C)c1=O` [Theophylline monohydrate] to `COc1cnc(NS(=O)(=O)c2ccc(N)cc2)nc1` [Sulfameter], the “fraction of imaged embryos annotated” value falls from 1 to 0.833.

Compared with `CC(Oc1ccccc1)C(=O)N[C@@H]1C(=O)N2[C@@H]1SC(C)(C)[C@@H]2C(=O)O` (some centres not stated) [Phenethicillin potassium salt], `CO[C@H]1/C=C/O[C@@]2(C)Oc3c(C)c(O)c4c(c3C2=O)C2=NC3(CCN(CC(C)C)CC3)NC2=C(NC(=O)/C(C)=C\C=C\[C@H](C)[C@H](O)[C@@H](C)[C@@H](O)[C@@H](C)[C@H](OC(C)=O)[C@@H]1C)C4=O` [Rifabutin] is lower in “fraction of imaged embryos annotated” value: 0.667 for the first, 0.583 for the second.
